PubChem BioAssay (Tox21)
Records with an inconclusive call do not appear. Where a call stands in place of a potency, no number is given. Active and inactive are the calls of the source. Calls come from the whole dose curve; as a rule, active = well fitted inhibition curve with a large enough effect in the repeat runs; inconclusive = weak or mixed curves; inactive = no such curve, though single readings can be large or run the other way.

target: Cytochrome P450 3A4 (Homo sapiens) (UniProt P08684); experiment: Cytochrome P450 Family 3 Subfamily A Member 4 (CYP3A4) small molecule antagonists: luciferase reporter qHTS assay (AID 1671201); conditions: P450-Glo CYP3A4 enzyme, luciferin luminescence, 1 h; series mostly up to 115 µM; note: nearly all actives have a fitted effect of over 50% in size
Sequence (P08684 whole entry, looked up): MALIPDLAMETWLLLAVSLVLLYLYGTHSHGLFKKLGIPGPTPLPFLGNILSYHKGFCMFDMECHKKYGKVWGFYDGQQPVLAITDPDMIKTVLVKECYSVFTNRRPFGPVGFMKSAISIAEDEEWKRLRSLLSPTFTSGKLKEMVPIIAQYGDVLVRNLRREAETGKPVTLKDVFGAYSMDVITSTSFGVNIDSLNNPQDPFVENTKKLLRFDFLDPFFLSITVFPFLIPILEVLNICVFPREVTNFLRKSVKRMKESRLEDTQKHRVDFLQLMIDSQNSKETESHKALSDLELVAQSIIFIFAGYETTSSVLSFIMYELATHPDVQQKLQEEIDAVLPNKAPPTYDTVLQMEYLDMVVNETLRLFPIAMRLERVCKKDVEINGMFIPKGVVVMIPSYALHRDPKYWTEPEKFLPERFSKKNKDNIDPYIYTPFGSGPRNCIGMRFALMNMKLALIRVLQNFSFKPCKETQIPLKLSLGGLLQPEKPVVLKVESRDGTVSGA
Text: National Center for Advancing Translational Sciences [NCATS]
U.S. Environmental Protection Agency [EPA]
National Institutes of Environmental Health Sciences [NIEHS]
National Toxicology Program [NTP]
U.S. Food and Drug Administration [FDA]
Cytochrome P450 (CYP) enzymes are membrane-bound hemeproteins that play a key role in metabolism of drugs and xenobiotics. Evaluation of the effect of chemicals on CYP isozymes is useful to minimize the adverse drug reactions and toxicities in drug development process. Tox21 chemicals were tested for their effect on CYP enzyme activities by using P450-Glo (TM) screening systems (Promega Corporation, Madison, WI). These systems provide a luminescent method containing proluciferin substrates and are converted to luciferin products by CYP isozymes. The luciferin products formed are detected with a luciferin detection reagent, and the amount of light produced is proportional to CYP activity. P450-Glo (TM) CYP3A4 screening system (Catalog. No. V9910) was used to detect the compounds that interfere in CYP3A4 activity. The positive control compound used for CYP3A4 assay is ketoconazole (Sigma-Aldrich, St. Louis, MO).
Tox21 Assay Protocol Summary:
Two ul of enzyme-substrate mix was dispensed into medium binding white/solid 1536-well plates (Greiner Bio-One North America Inc., Monroe, NC) using a BioRaptr Flying Reagent Dispenser (FRD, Beckman Coulter, Brea, CA). Compounds dissolved in DMSO and positive control (ketoconazole) were transferred to the assay plates at 23 nl using a Pintool station (Wako, San Diego, CA). The assay plates were incubated at room temperature for 10 min. Then 2 ul of NADPH regeneration solution was added to each well of the assay plates using an FRD and incubated at room temperature for 1 h. The reaction was stopped by adding 4 ul of detection reagent using an FRD and after 20 min incubation at room temperature the luminescence signal was measured using a ViewLux plate reader (Perkin Elmer, Shelton, CT). Data were expressed as relative luminescence units.
Potency is the fitted concentration of half-maximal effect.

Row | Compound | Potency
1 | CCC(CO)(CO)CO | inactive
2 | CC1=CC[C@@H]2C[C@H]1C2(C)C | 3.98 µM (active)
3 | O=P(O)(O)Oc1ccccc1 | inactive
4 | NC(=O)c1ccccc1[N+](=O)[O-] | inactive
5 | CC(C(=O)O)c1ccc(C(=O)c2cccs2)cc1 (stereo not given) | inactive
6 | COC(C)(C)OC | inactive
7 | C1CCCCC1 | inactive
8 | CCN(Cc1cccc(S(=O)(=O)O)c1)c1ccc(C(=C2C=CC(=[N+](CC)Cc3cccc(S(=O)(=O)O)c3)C=C2)c2ccccc2S(=O)(=O)[O-])cc1 | 14.2 µM (active)
9 | Cc1ccc2c(c1)CCCN2 | inactive
10 | Cc1ccc(Nc2c(F)cccc2Cl)c(CC(=O)O)c1 | inactive
11 | CCO[Si](C)(CCCOCC1CO1)OCC (stereo not given) | 39.9 µM (active)
12 | C=CCOC(=O)COCCC(C)C | inactive
13 | CCCCC[C@H](O)/C=C/[C@H]1[C@H](O)CC(=O)[C@@H]1C/C=C\CCCC(=O)O | inactive
14 | C=Cc1ccc(OC(C)=O)cc1 | inactive
15 | CC12CC3CC(C)(C1)CC(N)(C3)C2 | inactive
16 | SCCc1cnccn1 | inactive
17 | CC[C@@H](CO)NCCN[C@@H](CC)CO | inactive
18 | CCN(CC)C(=O)/C(C#N)=C/c1cc(O)c(O)c([N+](=O)[O-])c1 | inactive
19 | NC(=O)CCCCC(N)=O | inactive
20 | O=C1OC[C@H](Cc2cccc(O)c2)[C@H]1Cc1cccc(O)c1 | 9.58 µM (active)

Row | Compound | Potency
21 | CCN(CC)CCNC(=O)c1cc(Cl)c(N)cc1OC | inactive
22 | CCCCCCCCCCCCCOS(=O)(=O)O | inactive
23 | CC(C)(C)C1(CCc2ccc(Cl)cc2)CO1 (stereo not given) | inactive
24 | CC(C)(C(=O)c1cccnc1)c1cccnc1 | 0.389 µM (active)
25 | O=C(c1ccccc1)C1CCC1 | inactive
26 | CC(=O)C(C)=O | inactive
27 | CCCOC(=O)c1c(Cl)c(Cl)c(Cl)c(Cl)c1C(=O)OCCC | inactive
28 | CCN(CC)C(=O)N1CCN(C)CC1 | inactive
29 | CCCCCCOC(=O)CCCCC | inactive
30 | CNS(=O)(=O)c1cc(C(=O)N2CCC(CCN3C4CCC3CC(n3c(C)nc5ccccc53)C4)(c3cccc(F)c3)CC2)c(Cl)cc1F (stereo not given) | inactive
31 | O=C(/C=C/c1ccc([N+](=O)[O-])cc1)c1ccccc1 | inactive
32 | CC1=C2[C@@H]([C@H](C)CC[C@H]2/C=C(\C)C(=O)O)[C@H](O)C1 | inactive
33 | CNC1CCCN(c2c(F)cc3c(=O)c(C(=O)O)cn(C4CC4)c3c2OC)C1 (stereo not given) | inactive
34 | O=C(O)c1cccc(C[C@@H]2COc3ccc(OCc4nc5cc(F)ccc5s4)cc3[C@@H]2O)c1 | inactive
35 | CC(C)OC(=O)c1ccccc1C(=O)OC(C)C | inactive
36 | CCCCCCCCCCCCCC(=O)OCC(O)CO (stereo not given) | inactive
37 | O=C(O)CCC(=O)c1ccc(-c2ccccc2)cc1 | inactive
38 | COc1ccc(C)cc1 | inactive
39 | N[C@@H](Cc1cc(I)c(O)c(I)c1)C(=O)O | inactive
40 | CCCCCCCCCCCCCCCCCC(=O)OCC(CC)CCCC (stereo not given) | inactive
